The test system of experiment [1] is Zika virus NS2B-NS3 protease (linked construct). As to the kind of experiment: Primary screen NINDS Rhodamine qHTS for Zika virus inhibitors (AID 1347160). Further: on the % scale 0 is the no-effect control and ±100 the full control effect; nearly all actives have a fitted effect of over 55% in size. A digest of the protocol: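 Each compound, titrated, sat 15 min with 25 nM linked protease before 1.5 microM Rhodamine110 substrate went in. Fluorescence gain over the next 15 min, in pH 8.0 Tris with Tween 20, gave Hill-fitted curves.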

The target of experiment [2] is Calcium and integrin-binding protein 1 (Homo sapiens) (UniProt Q99828). Kind of experiment: Primary qHTS for Identification of Calcium Integrin Binding Protein 1 (CIB1) Competitor (AID 1508620).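 Further: GST tagged CIB1 binding a fluorescein labelled alphaIIb integrin peptide tracer; top concentration of the series differs between compounds; on the % scale 0 is the no-effect control and ±100 the full control effect.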 A digest of the protocol:
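Fluorescence polarization competition: CIB1-GST (1 uM final) preincubated with compound 15 min at room temperature, then FITC-labeled alphaIIb peptide (100 nM final) added for another 15 min. Polarization read at Ex 480/Em 540.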

The target of experiment [3] is Glutathione peroxidase 1 (Homo sapiens) (UniProt P07203). As to the kind of experiment: Primary qHTS Assay for Inhibitors of Recombinant Selenoprotein Glutathione Peroxidase 1 (GPX1) (AID 1845191). Further: nearly all actives have a fitted effect of over 65% in size. A digest of the protocol:
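GPX1 10 nM, GR 100 nM, GSH 1 mM, NADPH 0.5 mM, CHP 0.5 mM (final). 30-min cpd preincubation, RT. Ex340/Em450 read t=0, t=15 min.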
(qHTS replaces the single test concentration by a dilution series.)

The target of experiment [4] is Phospholipid hydroperoxide glutathione peroxidase GPX4 (Homo sapiens) (UniProt P36969). As to the kind of experiment: Primary qHTS Assay for Inhibitors of Recombinant Selenoprotein Glutathione Peroxidase 4 (GPX4) (AID 1845192). Further: nearly all actives have a fitted effect of over 65% in size. On activity change, negative = inhibition: on the % scale 0 is the no-effect control and ±100 the full control effect. A digest of the protocol:
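qHTS, GR-coupled: GPX4 200 nM + cpd 30 min RT → GSH 1 mM, NADPH 0.5 mM, GR 100 nM → CHP 0.5 mM start; fluor 340/450 at t0 and t15 min; no-enzyme wells as control.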

Experiment [5] deals with Luciferin 4-monooxygenase (Photinus pyralis) (UniProt P08659). Kind of experiment: Primary firefly luciferase (FLuc) qHTS assay for identification of artifact compounds. (AID 1845220). Further: nearly all actives have a fitted effect of over 60% in size.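 On activity change, negative = inhibition: plate controls were DMSO vehicle for no effect and no enzyme for full effect.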 To be noted: outcome: dose series up to 54.1 µM unless noted. In short, it runs like this: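 In this counter-screen for luciferase artifacts, test compounds met substrate (10 uM each luciferin and ATP) before 10 nM enzyme started the reaction. Light output was measured 5 min later.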

The nature of experiment [6]: Primary fluorescence-based thiol-reactive (MSTI) qHTS assay for identification of artifact compounds. (AID 1845221).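 Further: thiol-reactive compounds lower the probe fluorescence signal; nearly all actives have a fitted effect of over 65% in size.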 A digest of the protocol:
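Curve-fitted percent inhibition (4-parameter Hill) derived from fluorescence, Ex 525/Em 598 nm, scaled with Acetyl-MSTI and MSTI; 1 h incubation at room temperature.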

The subject of experiment [7] is Nanoluciferase (engineered Oplophorus gracilirostris luciferase). As to the kind of experiment: Primary Nanoluciferase (NLuc) qHTS assay for identification of artifact compounds. (AID 1845222).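 Further: NLuc secreted into diluted conditioned medium of S16 cells.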 A digest of the protocol:
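Using secreted nanoluciferase in S16 culture medium (0.22 um filtered, 1:55 dilution), compounds were preincubated 15 min at RT. Signal was generated with Nano-Glo reagent (1:100) over 5 min.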

Experiment [8] can be described thus: Primary redox qHTS assay for identification of artifact compounds. (AID 1845223).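 Further: 0% = DMSO and 100% = reference compound.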 In short, it runs like this: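 Redox-cycling detection via DTT (250 uM final) oxidation coupled to Amplex Red (25 uM)/HRP (250 mU/mL) in HBSS. 15 min preincubation plus 30 min after DTT, room temperature. Ex/Em 525/598 nm; 4-parameter Hill fit against DMSO and 10 uM DA3003.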
The subject of the next experiment is HaCat. As to the kind of experiment: Cytotoxic Profiling of Annotated Libraries Using Quantitative High-Throughput Screening (AID 1296008). Further: nearly all actives have a fitted effect of over 60% in size. Further: potency means the concentration at half of the fitted maximal effect. On max response: on the % scale 0 is the no-effect control and ±100 the full control effect. To be noted: Five cell lines viability, CellTiter-Glo ATP luminescence, 48-72 h; max response: stronger effect = lower value. A digest of the protocol: (§1)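 Compounds were pin-transferred onto cells and incubated 48 or 72 hr at 37 degree Celsius, 95% humidity. CellTiter-Glo was added, plates sat 10 min at room temperature, then ATP-coupled luminescence was imaged as the viability read-out.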
For orientation: ATP-based viability assays read luminescence as a measure of living cells.

The test system of a further experiment is NIH3T3. The experiment is described as above. To be noted: Five cell lines viability, CellTiter-Glo ATP luminescence, 48-72 h; max response: stronger effect = lower value. A digest of the protocol: as §1
The subject of the next experiment is C33A. As to the kind of experiment: Primary qHTS to identify gynecologic anti-cancer compounds using libraries of approved drugs and bioactive compounds (AID 1345084). Further: nearly all actives have a fitted effect of over 55% in size. Further: potency means the concentration at half of the fitted maximal effect. On activity change, negative = cytotoxicity: on the % scale 0 is the no-effect control and ±100 the full control effect. The following applies: Gynecologic cancer cell panel viability, ATPlite luminescence, 48 h; series mostly up to 57.5 µM. A digest of the protocol:
(§2)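 Cytotoxicity screen measuring ATP content by luciferase luminescence. Each compound is applied at five concentrations for 48 h at 37 C with 5% CO2.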

In a further experiment the test system is CAOV3. Described as above. To be noted: Gynecologic cancer cell panel viability, ATPlite luminescence, 48 h; series mostly up to 57.5 µM. A digest of the protocol:
as §2

Another experiment deals with CASKI. The experiment is described as above. To be noted: Gynecologic cancer cell panel viability, ATPlite luminescence, 48 h; series mostly up to 57.5 µM. In short, it runs like this: as §2
In a further experiment the test system is Es-2. Described as above. The following applies: Gynecologic cancer cell panel viability, ATPlite luminescence, 48 h; series mostly up to 57.5 µM. A digest of the protocol:
as §2

For another experiment, the system named is Hek293T. Described as above. The following applies: Gynecologic cancer cell panel viability, ATPlite luminescence, 48 h, control line for the selectivity index; series mostly up to 57.5 µM. A digest of the protocol:
as §2

For a further experiment, the system named is JEG-3. The description is as above. To be noted: Gynecologic cancer cell panel viability, ATPlite luminescence, 48 h; series mostly up to 57.5 µM. In short, it runs like this: as §2
A further experiment concerns OV90. Described as above. To be noted: Gynecologic cancer cell panel viability, ATPlite luminescence, 48 h; series mostly up to 57.5 µM. In short, it runs like this:
as §2

The subject of a further experiment is PA-1. The description is as above. To be noted: Gynecologic cancer cell panel viability, ATPlite luminescence, 48 h; series mostly up to 57.5 µM. A digest of the protocol:
as §2

The next experiment relates to Tov-21-G. The experiment is described as above. The following applies: Gynecologic cancer cell panel viability, ATPlite luminescence, 48 h; series mostly up to 57.5 µM. In short, it runs like this: as §2
The next experiment concerns Tov112D. The experiment is described as above. The following applies: Gynecologic cancer cell panel viability, ATPlite luminescence, 48 h; series mostly up to 57.5 µM. A digest of the protocol: as §2

Unmarked numbers belong to inactive results. Inconclusive results are not listed. The source made the active and inactive calls. The call rests on the fitted dose curve; in most records, active means well fitted curve in the direction sought with a large enough effect; inconclusive means small, poorly fitted or top-dose-only effect, or another doubt; inactive means no such curve, though single readings can be large; an effect the other way counts as inactive or inconclusive. Where a SMILES comes first, the peptide text is derived from it. [ ]: non-standard residue; d: D form. ξ: configuration not given here. ξLac(3-iPr) = CC(C)CC(O)C(=O)O; NMeV = CN[CH](C(=O)O)C(C)C; NMeA = CN[CH](C)C(=O)O; βAla = NCCC(=O)O

Sequence of Glutathione peroxidase 1 (Homo sapiens) (P07203 whole entry, looked up): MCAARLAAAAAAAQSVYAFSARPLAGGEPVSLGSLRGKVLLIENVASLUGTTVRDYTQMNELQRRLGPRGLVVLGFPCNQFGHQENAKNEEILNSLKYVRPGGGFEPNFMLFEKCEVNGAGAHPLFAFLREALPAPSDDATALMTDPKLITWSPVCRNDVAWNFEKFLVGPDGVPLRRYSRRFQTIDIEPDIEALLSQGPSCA
Sequence of Phospholipid hydroperoxide glutathione peroxidase GPX4 (Homo sapiens) (P36969 whole entry, looked up): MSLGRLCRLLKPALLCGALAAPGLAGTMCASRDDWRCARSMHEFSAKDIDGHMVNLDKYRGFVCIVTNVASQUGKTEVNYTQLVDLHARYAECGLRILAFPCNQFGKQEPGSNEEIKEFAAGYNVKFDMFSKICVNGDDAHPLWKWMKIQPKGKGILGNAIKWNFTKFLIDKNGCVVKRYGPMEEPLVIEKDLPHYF
Sequence of Calcium and integrin-binding protein 1 (Homo sapiens) (Q99828 whole entry, looked up): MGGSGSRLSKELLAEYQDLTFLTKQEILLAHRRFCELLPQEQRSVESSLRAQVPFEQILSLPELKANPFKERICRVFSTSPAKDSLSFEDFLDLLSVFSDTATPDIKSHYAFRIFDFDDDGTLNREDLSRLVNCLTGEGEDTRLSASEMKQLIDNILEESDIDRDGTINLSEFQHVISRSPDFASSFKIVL

Take `CCC1(O)CCC2C3CCC4=CC(=O)CCC4C3CCC21CC` (configuration not stated): the Potency entry in experiment [1], in experiment [2], in [3], in [4], in experiment [6] and in [7] was “inactive” throughout. Moreover, the Potency result (in [8]; with C33A; with CAOV3; in the experiment with CASKI; in the experiment with Es-2; with Hek293T) was “inactive” throughout. For the same molecule, the Potency entry in the experiment on JEG-3, in the experiment on OV90, in the experiment with PA-1, in the experiment with Tov-21-G and with Tov112D was “inactive” throughout. The molecule was classed as inactive (in experiment [5]; in the experiment on HaCat). The max response in the experiment with NIH3T3 is 1.71%.
Consider `COC[C@]12CN(C)C3C4[C@H](OC)[C@H]1C3(C(OC)C[C@H]2O)[C@H]1C[C@@]2(O)[C@H](OC(=O)c3ccccc3)[C@@H]1[C@]4(O)[C@@H](O)[C@@H]2OC` (some centres not stated), for which the Potency entry in experiment [1], in experiment [2], in experiment [3], in experiment [4], in [6] and in experiment [7] was “inactive” in each case. In addition, the Potency entry (in experiment [8]; in the experiment on CAOV3) was “inactive” each time. Besides, the molecule was called inactive in experiment [5]. For the same molecule, the max response with HaCat was -14.8%.
Regarding `C/C=C(/C)C(=O)O[C@H]1[C@@H]2[C@H](C)C(=O)O[C@@H]2C[C@@H](C)[C@@H]2C=CC(=O)[C@]21C`, the Potency result in [1], in experiment [2], in experiment [3], in experiment [6], in experiment [7] and in experiment [8] was “inactive” throughout. In addition, the Potency result in the experiment with JEG-3 and in the experiment on Tov-21-G was “inactive” throughout. Further, in experiment [5], the outcome was inactive. The max response in the experiment with HaCat is -11.7%.
For `COc1cccc(NCC(F)Cn2c3ccc(Br)cc3c3cc(Br)ccc32)c1` (configuration not stated), the Potency entry in experiment [1], in experiment [2], in experiment [3], in experiment [4], in experiment [6] and in experiment [7] was “inactive” in each case. Also, the Potency result (in [8]; in the experiment on OV90) was “inactive” in each case. For the same molecule, the call in experiment [5] was inactive. The Potency was 8.2 µM (active) in the experiment with HaCat; 20.6 µM (active) with NIH3T3; 7.94 µM (active) with CASKI; 20 µM (active) with PA-1; 10 µM (active) with Tov112D.
Turning to `C[C@]12CC[C@H](OC3OC(CO)C(O)C(O)C3OC3OC(CO)C(O)C(O)C3O)C[C@@H]1CC[C@@H]1C2CC[C@]2(C)[C@@H](C3=CC(=O)OC3)CC[C@]12O` (some centres not stated), the Potency result in experiment [1], in experiment [2], in experiment [3], in experiment [4], in [7] and in [8] was “inactive” in each case. Also, the Potency entry in the experiment with CAOV3, in the experiment with CASKI, in the experiment on JEG-3, in the experiment on OV90 and in the experiment on PA-1 was “inactive” in each case. Also, the result (in [5]; in the experiment with NIH3T3) was inactive. Moreover, in the experiment on HaCat, the max response is -2.72%. Also, the Potency in the experiment on Tov112D was 7.08 µM (active).
As to `COc1ccc(CC2C(=O)NC(C)C(=O)N(C)C3Cc4ccc(cc4)Oc4cc(ccc4OC4OC(CO)C(O)C(O)C4O)CC(C(=O)NC(C)C(=O)NC(CCC(=O)O)C(=O)N2C)N(C)C3=O)cc1` (configuration not stated), the Potency result in [1], in [2], in [3] and in [4] was “inactive” each time. In addition, the activity change, negative = inhibition in [5] was -19.1% [at 11.6 µM]. Also, in [6], the activity change, negative = thiol reactive was -0.882% [at 11.5 µM]. Also, in experiment [7], the activity, negative = inhibition was -15.7% [at 11.6 µM]. For the same molecule, the outcome in the experiment with HaCat was inactive. The activity change, negative = cytotoxicity was -30.7% [at 11.6 µM] with CASKI, -7.62% [at 11.6 µM] in the experiment with JEG-3 and -30.8% [at 11.6 µM] in the experiment with OV90. In addition, the Potency in the experiment on PA-1 was 7.08 µM (active).
For the molecule `CCC(C)C1NC(=O)C2CCCN2C(=O)C(CC(C)C)OC(=O)CCNC(=O)C(C)N(C)C(=O)C(C(C)C)N(C)C1=O` (configuration not stated) (cyclo([ξLac(3-iPr)]PI[NMeV][NMeA][βAla]); configuration not given here), the Potency result in experiment [1], in experiment [2], in experiment [3], in experiment [4], in experiment [6] and in experiment [7] was “inactive” in each case. The Potency entry in the experiment on C33A and with CASKI was “inactive” in each case. For the same molecule, the call in experiment [5] was inactive. In addition, the max response with HaCat is -9.99%. For the same molecule, the Potency in the experiment with OV90 was 3.98 µM (active).

(Values after PubChem BioAssay (NCATS).)
